In all, about 420,000 compounds went through this assay and about 64,000 (15%) were called active. Inconclusive results (about 27%) are left out. Only a sample is shown. A number with no mark means an inactive call. Calls follow the shape of the dose curve; as a rule, active = well fitted inhibition curve with a large enough effect; inconclusive = small, poorly fitted or top-dose-only effect; inactive = flat fitted curve, though single readings scatter.
test: qHTS for Inhibitors of human tyrosyl-DNA phosphodiesterase 1 (TDP1): qHTS in cells in absence of CPT; conditions: DT40 Tdp1-/- hTDP1 cells, no CPT, ATP luminescence, 48 h; activity change, negative = growth inhibition: at 46.2 µM (top of the series); also: nearly all actives have a fitted effect of over 55% in size
Excerpt: Human tyrosyl-DNA phosphodiesterase 1 (TDP1) is a novel repair gene, and we propose to use it as a new target for anticancer drug development. TDP1 is not an essential protein, but under treatment with topoisomerase I poison (camptothecin: CPT), TDP1 works as a critical factor for cell survival. To directly identify novel TDP1 inhibitors active in a cellular environment, we have knocked-out the Tdp1 gene in chicken DT40 cells (Tdp1-/-) and generated a complemented counterpart cells that contains a stable transfection of the human TDP1 gene (Tdp1-/-;hTDP1 cells). For the primary screen, Tdp1-/-;hTDP1 cells will be exposed to small molecules in the presence or absence of CPT, and their growth kinetics will be evaluated after 48 hours by measuring ATP activity. […] The hit compounds will then be evaluated in the presence or absence of CPT using Tdp1-/- cells. […] In tertiary assays, biochemical gel-based assays will be used to assess whether the hit compounds specifically target TDP1.
To this end, we have screened this cell line against the MLSMR in two primary screens. In one screen we add CPT and in the other we screen in the absence of CPT; this AID represents the screen where CPT was absent.
NIH Chemical Genomics Center [NCGC]
NIH Molecular Libraries Probe Centers Network [MLPCN]
Assay Submitter (PI): Yves Pommier, NCI
DT40-hTDP1 cells without 20 nM Camptothecin (add 20 microL of DMSO in 1 L of cell culture medium) were dispensed at 400 cells/5microL/well in tissue culture treated 1536-well white wall/solid bottom assay plates (Greiner Bio-One North America, NC, U.S.A.) using a Multidrop Combi 8 channel dispenser (Thermo Fisher, Waltham, MA, USA). 23 nL compounds and controls were transferred using the pin tool (Kalypsys, San Diego, CA, USA) to the assay plates. The assay plates were then incubated at 37 masculineC for a minimum 48 hr. Three microL of Cell Titer Glo solution was added to the plates and incubated at RT in dark for 30 min. Luminescence was read using ViewLux (Perkin Elmer) with 1 sec exposure slow speed, high gain and 2x binning.
% is scaled to controls: 0 for no effect and ±100 for the full control effect; potency is read from the fitted curve at half-maximal effect.

| SMILES | activity change, negative = growth inhibition | Potency |
| --- | --- | --- |
| Cc1cc(=O)oc(C)c1C(=O)Nc1cnc2ccccc2c1 | -21.1% |  |
| Cc1ccc(NC(=O)c2cn3c4c(ccc(Cl)c4c2=O)OC(C)C3)cc1C (configuration not stated) | -2.41% |  |
| O=C(CN1CCN(c2ccccn2)CC1)NCc1cccs1 | -6.39% |  |
| CCOc1ccc(C(C)=O)cc1COC(=O)CN1C(=O)NC2(CCCC2)C1=O | -25.4% |  |
| Nc1ncnc2nnsc12 | -6.84% |  |
| Cc1c(NC(=O)/C=C/C(=O)O)cccc1[N+](=O)[O-] | 5.13% |  |
| O=C(NC1CCCCC1)c1ccc2c(=O)n(CC3CCCO3)c(=O)[nH]c2c1 (configuration not stated) | -17.9% |  |
| CC(/C=C/C1(O)C(C)CC(=O)CC1(C)C)OC1OC(CO)C(O)C(O)C1O (configuration not stated) | -23.3% |  |
| O=C(Nc1nn(Cc2ccccc2F)cc1Br)c1cccs1 | -22.2% |  |
| CCOC(=O)[C@]12CCCC=C1N(CCC1=CCCCC1)C(=O)[C@H](CC(=O)NCCCOC)C2 |  | 20.6 µM (active) |
| COc1ccc2cc(C(=O)NCC3CCCO3)[nH]c2c1 (configuration not stated) | 0.844% |  |
| CCCC1OC23CCCCC2C(C#N)(C#N)C1(C#N)C(=N)O3 (configuration not stated) |  | 5.8 µM (active) |
| O=c1[nH]c(CN2CCOCC2)nc2scc(-c3ccccc3)c12 | -6.06% |  |
| COC(=O)c1ccc2c(c1)S(=O)(=O)NC2C (configuration not stated) | 4.44% |  |
| CCn1c(NCCc2ccc(OC)c(OC)c2)nc2c1c(=O)n(C)c(=O)n2C |  | 7.31 µM (active) |
| CCOC(=O)C1CCN(c2ccc(C(=O)O)cc2[N+](=O)[O-])CC1 | 3.97% |  |
| Cc1ccc(S(=O)(=O)NCCSC(C)(C)C)cc1 | 3.06% |  |
| COc1ccc(C(=O)n2nc(-c3ccc(C)cc3)nc2N)cc1OC |  | 10.3 µM (active) |
| COc1ccc(/C=C2\N=C3CCCN3C2=O)cc1 | 21.3% |  |
| CC(=O)c1ccc(S(=O)(=O)N2CCN(C(=O)/C=C/c3ccc4ccccc4n3)CC2)cc1 | -17.9% |  |
| COC(=O)[C@]1(C)CCC[C@@]2(C)C3CC[C@]4(OC(C)=O)C[C@@]3(CCC21)CC4=NO (some centres not stated) |  | 16.4 µM (active) |
| O=C(CCC(=O)OCC(F)(F)C(F)F)NCc1ccccc1 | -4.18% |  |
| CCOC(=O)[C@]12CCCC=C1N(CCC1=CCCCC1)C(=O)[C@H](CC(=O)N1CCCCC1)C2 |  | 5.17 µM (active) |
| COC(=O)c1cc(NC(=O)CC2C(=O)NCCN2C(=O)c2ccc(F)cc2)cc(C(=O)OC)c1 (configuration not stated) | 0.411% |  |
| CC(=O)Nc1ccc(S(=O)(=O)N2CCCC2C(=O)O)cc1 (configuration not stated) | -2.04% |  |
| Cc1ccc(C(=O)O)cc1-c1ccc(/C=C2\SC(=O)N(CC(=O)Nc3ccc4c(c3)OCO4)C2=O)o1 | -0.216% |  |

| SMILES | activity change, negative = growth inhibition | Potency |
| --- | --- | --- |
| CC(C)Oc1ccc(Oc2ccc(C(F)(F)F)cn2)cc1 | -8.56% |  |
| O=C(O)c1ccc(COc2c(F)c(F)cc(F)c2F)o1 | 18.8% |  |
| CCOC(=O)c1cccc(NC(=O)C2CCCN(S(=O)(=O)c3cnc[nH]3)C2)c1 (configuration not stated) | 1% |  |
| CCC(=O)N1CCC(C)(C(=O)Nc2cc(OC)c(OC)c(OC)c2)C1 (configuration not stated) | 11.7% |  |
| CCCCCC(=O)N1C[C@H](O)[C@@H](n2cc(COC(=O)c3ccccc3)nn2)C[C@@H]1c1ccc(C)cc1 |  | 0.82 µM (active) |
| O=C1c2ccccc2S(=O)(=O)c2cc(N3CCN(c4ccccn4)CC3)ccc21 | -5.63% |  |
| CCc1nn(-c2cc(Oc3cccc4ccccc34)nc(-c3ccccc3)n2)c(N)c1C#N |  | 16.4 µM (active) |
| O=C(COC(=O)c1cccc(Cl)c1)NC1CCCCCCC1 | 0.239% |  |
| c1ccc(CN=C2Nc3ccccc3CS2)nc1 | -15.1% |  |
| COc1ccc(C(=O)O)cc1S(=O)(=O)NC1CCN(Cc2ccccc2)CC1 | -23.7% |  |
| COc1ccc(C2CC(=O)NC(=O)C2)cc1 | -0.287% |  |
| COC(=O)Cn1c(=NC(=O)c2cc(OC)c(OC)c(OC)c2)sc2cc(OC)ccc21 | -24.5% |  |
| O=C(Nc1ccc2c(c1)C(=O)OC2)Nc1cccc2ccccc12 | -3.83% |  |
| CC(=O)OC1CCC2(C)C(=CCC3C4CC(=O)N(O)C(=O)C4(C)CCC32)C1 (configuration not stated) |  | 5.17 µM (active) |
| Cc1nnc2n1N=C(c1ccc3c(c1)NC(=O)CO3)CS2 |  | inactive |
| COc1cc2[nH]c(O)c(C=O)c2cc1OC | -9.43% |  |
| COc1ccccc1OCCC(=O)OCC(=O)NC(=O)NC(C)(C)C | -3.43% |  |
| COc1cc([N+](=O)[O-])ccc1NC(=O)CN1CCCC1 | 1.19% |  |
| Cc1nnsc1C(=O)N/N=C/c1ccccc1Cl | -7.21% |  |
| COc1ccccc1C(=O)OCC(=O)Nc1cccc(S(=O)(=O)NC2=NCCCCC2)c1 |  | inactive |
| CCOC(=O)C1CCN(c2ncnc3c2c(-c2ccccc2)cn3-c2ccc(C)cc2)CC1 |  | 18.4 µM (active) |
| COc1ccc2c(c1)C(c1cccs1)=NNC(c1cccnc1)=N2 | -18% |  |
| Cc1ccc(C)c2c1cc(C)c1nnc(SCC(=O)Nc3cccc(C(=O)O)c3)n12 | 16% |  |
| Cc1csc(NC(=S)Nc2cccc(Cl)c2)n1 |  | 4.61 µM (active) |
| Cc1ccc(NC(=S)NC(NC(=O)Cc2cccc3ccccc23)C(Cl)(Cl)Cl)cc1 (configuration not stated) | -8.05% |  |
| O=[N+]([O-])c1ccc(S(=O)(=O)Nc2cccc(-c3ccc(N4CCCC4)nn3)c2)cc1 | -15.2% |  |

Source: PubChem BioAssay AID686978 (National Center for Advancing Translational Sciences (NCATS), 2013)
